A number with no mark means an inactive call. Calls of active or inactive are those of the source. Cut-off read from the data, not from the text of the source, unless noted: active = inhibition above about 36%; inactive = the rest.
Key:
[1] = system: transactivating tegument protein VP16 (Human herpesvirus 1); assay: compounds suppressing VP16-driven luciferase signal – cell-based, luminescence, single concentration, counter-screen for SRC2 inhibitor project (AID 652007); conditions: cell-based VP16 transactivation luciferase reporter, at 8.9 µM, hits give high values
[2] = biological target: Nuclear receptor coactivator 2 (Homo sapiens) (UniProt Q15596); assay: inhibition of GAL4-SRC2 driven luciferase expression – cell-based, luminescence, HEK293, triplicate, confirmation (AID 652008;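 active = mean inhibition above 46.5%, the solvent-only control mean plus 3 SD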;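 note: 0% = DMSO-treated cells and 100% = Gossypol at 36 µM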); conditions: HEK293 GAL4-SRC2 luciferase reporter, at 8.9 µM, hits give high values
Nuclear receptor coactivator 2 (Homo sapiens), sequence (Q15596 whole entry, looked up, the tested form may be a part): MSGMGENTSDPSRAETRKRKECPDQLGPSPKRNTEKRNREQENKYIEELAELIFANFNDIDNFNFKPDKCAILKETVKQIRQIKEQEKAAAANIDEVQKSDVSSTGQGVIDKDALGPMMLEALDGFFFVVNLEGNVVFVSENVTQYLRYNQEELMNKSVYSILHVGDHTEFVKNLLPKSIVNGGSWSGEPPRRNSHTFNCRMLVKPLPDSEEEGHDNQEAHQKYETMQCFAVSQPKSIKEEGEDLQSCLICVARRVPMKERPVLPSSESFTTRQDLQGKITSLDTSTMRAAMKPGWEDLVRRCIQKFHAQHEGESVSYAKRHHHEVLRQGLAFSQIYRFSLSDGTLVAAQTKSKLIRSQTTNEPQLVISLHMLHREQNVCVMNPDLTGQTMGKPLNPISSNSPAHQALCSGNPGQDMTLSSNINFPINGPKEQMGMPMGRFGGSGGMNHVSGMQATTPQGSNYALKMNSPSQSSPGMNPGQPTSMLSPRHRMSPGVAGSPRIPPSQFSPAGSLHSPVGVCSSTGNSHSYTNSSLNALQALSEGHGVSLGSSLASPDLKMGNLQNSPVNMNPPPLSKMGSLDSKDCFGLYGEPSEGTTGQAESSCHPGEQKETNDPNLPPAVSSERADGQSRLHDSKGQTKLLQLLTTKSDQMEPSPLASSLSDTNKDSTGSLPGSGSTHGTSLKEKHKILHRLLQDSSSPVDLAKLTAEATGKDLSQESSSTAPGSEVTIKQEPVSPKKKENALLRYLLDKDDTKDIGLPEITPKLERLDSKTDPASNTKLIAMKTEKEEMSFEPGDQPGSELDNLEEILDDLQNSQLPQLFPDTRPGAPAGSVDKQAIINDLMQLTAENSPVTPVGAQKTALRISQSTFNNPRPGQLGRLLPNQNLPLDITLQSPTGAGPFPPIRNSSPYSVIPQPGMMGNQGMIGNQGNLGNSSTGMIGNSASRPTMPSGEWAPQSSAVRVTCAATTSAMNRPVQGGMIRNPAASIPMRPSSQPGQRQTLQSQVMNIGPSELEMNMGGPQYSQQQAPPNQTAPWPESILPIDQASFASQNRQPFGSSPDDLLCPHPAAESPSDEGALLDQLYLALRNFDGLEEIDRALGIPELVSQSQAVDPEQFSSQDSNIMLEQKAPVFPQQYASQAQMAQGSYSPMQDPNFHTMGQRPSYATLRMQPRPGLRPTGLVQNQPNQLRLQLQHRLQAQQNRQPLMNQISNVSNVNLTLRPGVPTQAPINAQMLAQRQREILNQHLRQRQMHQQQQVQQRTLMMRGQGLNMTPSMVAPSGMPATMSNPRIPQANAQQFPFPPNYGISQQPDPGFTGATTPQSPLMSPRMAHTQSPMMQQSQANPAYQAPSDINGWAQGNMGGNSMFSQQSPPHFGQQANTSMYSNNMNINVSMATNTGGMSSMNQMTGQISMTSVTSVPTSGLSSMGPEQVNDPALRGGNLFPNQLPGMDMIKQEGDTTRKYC

Row | SMILES | inhibition [1] | inhibition [2]
1 | O=C(c1ccccc1)N1CCN(c2ncnc3sc4c(c23)CCC4)CC1 | 19.7% | 37.1%
2 | O=S(=O)(Cc1ccccc1Cl)NCCc1ccc(F)cc1 | -11.3% | -1.95%
3 | CCOC(=O)[C@H]1[C@H]2COc3ccc(Br)cc3[C@@H]2N2C(=O)CN(Cc3ccco3)C(=O)[C@@]12C | 0.08% | -14.4%
4 | C[C@H]1CCC[C@@H](O)CC(=O)c2c(O)cc(O)cc2CC(=O)O1 | 24% | 32.3%
5 | Cc1ccc2c(c1)COc1c3ccc(C(=O)O)cc3nn1-2 | -24.7% | -1.87%
6 | COc1ccc(-c2nnn(CC(=O)N(Cc3cccs3)C(C)C(=O)NCCC(C)C)n2)cc1OC (configuration not stated) | -10.9% | 9.41%
7 | CCOC(=O)C1(CC2CC2)CCN(Cc2cnc(-c3ccccc3C)nc2)CC1 | 3.57% | 3.04%
8 | CCCN(CCC)Cc1c(C(=O)N/N=C/CCc2ccccc2)nnn1-c1nonc1N | -6.81% | -9.2%
9 | Cc1cccc(C(=O)Nc2ccc(CC(=O)O)cc2)c1 | -2.26% | 26.9%
10 | O=C(O)CCSc1nc2ccccc2s1 | 40.8% (active) | 58.5% (active)
11 | COc1ccc(CN2C(=O)C(CC(=O)NCCN3CCOCC3)CC(C(=O)N(C(C)C)C(C)C)=C2C)cc1 (configuration not stated) | 0.37% | -36.3%
12 | Cc1ccc(C(=O)Nc2ccc3ccccc3c2)cc1 | -57.4% | 12.1%
13 | COc1ccc(N2CCN(C(=O)CCCCCn3c(=S)[nH]c4ccc(N5CCOCC5)cc4c3=O)CC2)cc1 | -3.27% | -4.46%
14 | Cc1ccc(S(=O)(=O)C[C@@H]2OC[C@H](C)N2S(=O)(=O)c2ccc(C)cc2)cc1 | 1.93% | -6.07%
15 | CCS(=O)(=O)Nc1ccc(C2=NN(C(=O)c3ccco3)C(c3cccs3)C2)cc1 (configuration not stated) | -5.61% | -29.7%
16 | COc1cc2ncnc(NCc3ccc4c(c3)OCO4)c2cc1OC | 7.59% | -5.74%
17 | CCN(CC)Cc1nc2c(c(=O)[nH]1)C(CC)(CC)Cc1ccccc1-2 | -14.9% | 6.86%
18 | O=[N+]([O-])c1cc(Br)c(Nc2ccccc2)c([N+](=O)[O-])c1 | -21.9% | -12.5%
19 | COC(=O)COc1ccc(S(=O)(=O)Nc2ccc3c(c2)OCCO3)cc1C | -11.5% | 6.48%
20 | Oc1cc2ccccc2cc1-c1nnc2n1-c1ccccc1SC2 | 5.09% | 3.52%
21 | C(=N\Nc1nc2ccccc2s1)/c1ccccn1 | 49.5% (active) | 52.3% (active)
22 | Cc1cc(NC(=O)c2ccccc2)c(Cl)cc1N | 25.4% | 52.1% (active)
23 | O=S(=O)(c1ccc2c(c1)OCCO2)N1CCN(c2ncnc3sccc23)CC1 | 6.15% | 36.6%
24 | CC(=O)Nc1ccc(Nc2nc(C)c([N+](=O)[O-])c(N(C)c3ccccc3)n2)cc1 | 32.4% | 49.2% (active)

Row | SMILES | inhibition [1] | inhibition [2]
25 | COc1ccc(S(=O)(=O)N2CCC(C(=O)c3ccc4c(c3)OCCO4)CC2)cc1 | -0.72% | -0.4%
26 | COc1ccc([C@H]2CC(=O)C=C(c3ccc(Oc4ccccc4)cc3)C2)cc1OC | 10.7% | 15.4%
27 | COc1ccc(-n2c(SCC(=O)NN=Cc3c(O)ccc4ccccc34)nnc2-c2ccc(C(C)(C)C)cc2)cc1 | -13% | 30.7%
28 | COC(=O)[C@]12C[C@H](CC(=O)N3CCCC3)C(=O)N(CCC3=CCCCC3)C1=C[C@H](C(C)C)O[C@@H]2C1CC1 | -0.66% | -19.4%
29 | CN(Cc1ccccc1)C(=O)c1ccc(NC(=O)C2CCN(C(=O)OC(C)(C)C)CC2)cc1 | 15.8% | 60.4% (active)
30 | CC(C)(C)c1ccc(C(=O)CCC(=O)OCC(=O)NCCc2ccc(S(N)(=O)=O)cc2)cc1 | 26.1% | 37.1%
31 | CC(C)COc1ccc(C(=S)N2CCCC2)cc1 | -1.55% | 40.6%
32 | CC(=NNc1ccc2ccccc2n1)c1ccccn1 | 83.8% (active) | 89.3% (active)
33 | CC(C)Oc1ccc(S(=O)(=O)N2CCCCC2)cc1NC(=O)C1CCCC1 | 11.3% | 2.87%
34 | Cn1nnnc1Sc1ncnc2scc(-c3cccc(S(C)(=O)=O)c3)c12 | 21.7% | 2.26%
35 | COc1cc(C(O)c2nc(-c3ccncc3)cs2)ccc1F (configuration not stated) | 4.64% | 20.8%
36 | Cc1ccc([C@@H]2C[C@H]3[C@@H](CN2S(=O)(=O)c2ccc(C)cc2)C(=O)C[C@@H](c2ccccc2F)N3S(=O)(=O)c2ccc(C)cc2)cc1 | -8.37% | -5.47%
37 | CCN(CC)S(=O)(=O)c1ccc(NC2c3ccccc3C(=O)N2Cc2ccco2)cc1 (configuration not stated) | -12.8% | -30.1%
38 | CCN(CC)c1ccc(NC(=O)CCCCC(=O)Nc2ccc(N(CC)CC)cc2)cc1 | 16.2% | 48.3% (active)
39 | COc1ccc(CNC(=O)COC(=O)CCCOc2ccc(Cl)cc2Cl)cc1 | 13% | 15.7%
40 | CS(=O)(=O)N1CCC(C(=O)NCc2ccccc2)CC1 | -4.73% | -13.2%
41 | Nc1ccc(OC(=O)Nc2ccc(O)cc2)cc1 | 31.8% | 73.7% (active)
42 | COc1ccc(-c2cn3cccnc3n2)cc1NC(=O)C(C)Oc1ccccc1 (configuration not stated) | -18.1% | -20.2%
43 | O=C(Nc1ccncc1)c1c(Cl)cccc1Cl | -4.71% | 12.5%
44 | Cc1ccc(S(=O)(=O)Nc2ccccc2C(=O)N2CCCC2)cc1 | -24.9% | 0.98%
45 | CC(=O)Nc1cc(-c2ccc(C(=O)NC3CC3)cc2)cn2c(-c3cccc(C(F)(F)F)c3)cnc12 | -9.85% | -1.25%
46 | CCC1CN(C(=O)NCc2cccc(OC)c2)c2ccccc2O1 (configuration not stated) | -11.8% | -14.7%
47 | O=C(Nc1ccc(N2CCOCC2)cc1)c1cnsn1 | -8.19% | 34.3%
48 | COc1cc(NC(=O)COC(=O)c2[nH]c(C)c(C(C)=O)c2C)cc(OC)c1 | 9.16% | 15.2%

Row | SMILES | inhibition [1] | inhibition [2]
49 | CCCC(CCC)C(=O)Nc1ccc2c(c1)N(C(=O)CN1CCN(C)CC1)c1ccccc1CC2 | -0.11% | -4.28%
50 | COc1cc(CNc2ccc3[nH]c(=O)[nH]c3c2)cc(Br)c1OCc1ccc(F)cc1 | 1.78% | 29.9%
51 | O=C(COC(=O)c1ccc(Br)o1)NCC(=O)Nc1ccc(F)cc1 | -21% | -15.8%
52 | CCOc1ccc(NC(=O)c2ccccn2)cc1 | -15.2% | 25.7%
53 | CCN(C(=O)C1CCCN(c2nnc(-n3cccc3)s2)C1)c1ccccc1C (configuration not stated) | 11.5% | 16.4%
54 | Cc1nc(=O)c(-c2ccccc2)c(C)n1-c1ccccc1Cl | -4.06% | -36.8%
55 | Cc1nc(SCc2cccc(C(=O)O)c2)nc2c1CCCC2 | 4.6% | 56.6% (active)
56 | CC(=O)NN1C(=O)/C(=C\c2ccc(Br)o2)SC1=S | 14.8% | 19.2%
57 | C[C@@H]1CCN(C2CC2)S(=O)(=O)c2ccc(N3CCC[C@H]3C)cc2O1 | -8.49% | -6.67%
58 | Cc1ccccc1CS(=O)(=O)c1ccc(C(=O)N2CCOCC2)cc1[N+](=O)[O-] | 14.6% | 24.6%
59 | COc1cccc(CNC(=O)C2CCN(S(=O)(=O)c3ccc(F)cc3)CC2)c1 | 16.3% | -10.1%
60 | Nc1nc(-c2ccccc2)c(N=Nc2cccnc2)s1 | 5.71% | 11.2%
61 | O=C(CCCN1C(=O)/C(=C/c2ccccc2Cl)SC1=S)NNC(=O)c1cccnc1 | 34.3% | 29.9%
62 | COc1ccc(C(=O)c2ccc(CC(=O)O)s2)cc1 | 29.4% | 43.1%
63 | Cc1csc2ncnc(N3CCN(C(=O)Nc4ccc(OC(F)(F)F)cc4)CC3)c12 | 1.45% | 26.6%
64 | Cc1ccc(NC(=O)c2ccc(NC(=O)C3CCCCC3C(=O)O)cc2)cc1 (configuration not stated) | -56% | -17.6%
65 | O=C(N/N=C/c1ccc([N+](=O)[O-])s1)c1ccccc1 | 34.9% | 24.6%
66 | NC(=S)N1OC[C@@H]2COc3ccc4ccccc4c3[C@@H]21 | 2.09% | 48.6% (active)
67 | CC(C)c1ccc(/C=C2\CC/C(=C\C=N\N(C)C)C2=O)cc1 | -56.7% | -2.89%
68 | Cc1ccc(NS(=O)(=O)c2cccc(C(=O)NCCCN3CCCC3=O)c2)cc1 | -1.94% | 0.08%
69 | O=C(COC(=O)c1cccc(F)c1)Nc1cccc(S(=O)(=O)N2CCCCC2)c1 | 1.01% | 2.48%
70 | Cc1ccc(S(=O)(=O)c2nc(NCCN(C)C)sc2Cl)cc1 | -5.23% | 28.4%
71 | CC1=CC(C)(C)Nc2ccc(OC(=O)c3cccnc3)cc21 | -32.4% | 39.7%
